A selection: hits, their analogues and other compounds. The true share with any hit is near 4.1%.
tim23-1 inh: growth inhibitors of tim23-1 mutant yeast, primary screen, luminescence, uHTS | S. cerevisiae tim23-1 growth, BacTiter-Glo luminescence, 24 h | inhibition, % at 20 µM | 330,000 compounds, 1.3% hits | AID 463212, 2010;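 active = growth inhibition of the mutant yeast at or above 50%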;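 note: temperature-sensitive mutant grown at 25 °C; plate controls were DMSO-treated mutant yeast for no effect and medium wells lacking yeast for full effect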
TIM10 inh: growth inhibitors of isogenic TIM10 control yeast, primary screen, counter-screen for tim10-1 yeast inhibitor project, luminescence, uHTS; inhibition, % at 10 µM; AID 463195, 2010; 330,000 compounds, 1.4% hits; S. cerevisiae TIM10 strain growth, BacTiter-Glo luminescence, 24 h;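 active = inhibition of 40% or more at the single tested concentration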;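 note: wild-type TIM10 isogenic control strain grown at permissive 25 °C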
NALP3 yeast inh: NALP3 inflammasome inhibitors in reconstituted yeast, primary screen, luminescence, uHTS; Yeast reconstituted NLRP3/ASC/caspase-1, beta-gal luminescence, 24 h; inhibition, % at 10 µM; 330,000 compounds, 0.39% hits; AID 2825, 2010;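 active = inhibition of 50% or more; inactive = inhibition below 50%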;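 note: plate controls were induced DMSO wells for no effect and uninduced yeast grown without galactose for full effect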
NALP1 inh: NALP1 inflammasome inhibitors in reconstituted yeast, colorimetric, S. cerevisiae, triplicate retest; 280,000 compounds, 0.61% hits; S. cerevisiae NALP1/ASC/caspase-1 growth, X-gal OD620, 72 h; inhibition, % at 10 µM; in the data active = inhibition mostly above about 24%, no sharp cut-off; inactive = mostly below about 32%
tim10-1 inh: growth inhibitors of tim10-1 mutant yeast, primary screen, luminescence, uHTS | S. cerevisiae tim10-1 ts strain growth, BacTiter-Glo, 24 h | inhibition, % at 20 µM | 330,000 compounds, 2.2% hits | AID 463190, 2010;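 active = inhibition of at least 40%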;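 note: mutant grown at 25 °C; 0% = DMSO wells with yeast and 100% = wells holding no yeast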
Starred values were filed as active, the others as inactive; / = no result shown.

SMILES | tim23-1 inh | TIM10 inh | NALP3 yeast inh | NALP1 inh | tim10-1 inh
COc1cc(N2CCCC2)c(OC)cc1/C=C(/C#N)c1cccc(F)c1 | / | / | / | 43.8* | /
CN1CCC(Oc2ccc(Sc3ccccc3)cc2)CC1 | 17.4 | 12.9 | 14.7 | 48.9* | 36.1
CN(C(=O)COC(=O)c1cc([N+](=O)[O-])ccc1Sc1ccccc1)C1CCS(=O)(=O)C1 (stereo not given) | 14.5 | 1.3 | 21.5 | 28.1* | 20.6
O=C(CCc1nc(-c2ccccc2)c(-c2ccccc2)o1)OCc1ccc(Cl)cc1 | 7.1 | -16.6 | 0.3 | 36.8* | 20.2
CCN(C(=O)Cc1c(C(=O)O)n(C)c2ccccc12)c1ccc(F)cc1 | 18.5 | -2.8 | -8.3 | 7.3 | 15.8
CC(C)N(C(=S)Nc1cc(S(=O)(=O)N2CCOCC2)ccc1Cl)c1ccccc1 | 3.2 | 9.1 | 21.1 | 59.3* | -3.3
COc1ccc2[nH]c(C)c(CCNC(=S)Nc3ccccc3C)c2c1 | 6.3 | 12.3 | 3.9 | 15.8 | 28.5
O=C(CC12CC3CC(CC(C3)C1)C2)N1CCCC1 | 25.4 | 21.3 | 21.0 | 37.2* | 25.6
CCC(C(=O)OCC(=O)N1CCN(S(=O)(=O)c2ccc(C)cc2C)CC1)c1ccccc1 (stereo not given) | 21.6 | 5.0 | 11.7 | / | 5.8
C(C#CCCCCCCCCC[n+]1ccccc1)#CCCCCCCCCC[n+]1ccccc1 | / | / | / | 82.1* | /
CCN(CC)c1ccc(N=Cc2ccc([N+](=O)[O-])o2)cc1 | 47.7 | 26.4 | 21.6 | 76.2* | 35.1
COc1cc(NC(=O)Cc2cccc3ccccc23)c(C(=O)O)cc1OC | 12.3 | -1.8 | 7.2 | 25.9 | 13.5
Cc1ccc(C)c(NC(=S)NCCSc2ccc(Cl)cc2)c1 | 17.4 | 18.7 | 22.6 | 26.7 | 25.7
CC(=O)Nc1nc(CC(C)C)cc2c1c(=O)oc1ccccc12 | -6.9 | -6.7 | -6.8 | 28.0* | -10.5
Cc1c(C(=O)OC2CCC(C)CC2)[nH]c2c1C(=O)CCC2 (stereo not given) | 36.8 | 7.8 | 16.6 | 15.8 | 33.0
COc1ccc(/C=C/C(=O)CCC(=O)O)cc1 | -1.5 | 0.6 | 10.7 | 3.2 | 0.8
CCN(Cc1ccccc1)C(=O)C1CCN(c2ncnc3c2nc2n3CCCCC2)CC1 | 13.5 | 7.5 | 6.0 | 12.3 | 17.7
COc1ccc(C(C[N+](=O)[O-])C2(c3ccc(OC)c(OC)c3)C(=O)c3ccccc3C2=O)cc1 (stereo not given) | / | / | / | 103.8* | /
CC(C)Oc1ccc(C(=O)N(CN2CCCC2=O)c2ccc(F)cc2)cc1 | 3.3 | 0.5 | -2.7 | 40.7* | 19.2
CCOc1ccc(NC(=O)c2ccc(NC(=O)CSc3nc4ccccc4c(=O)[nH]3)cc2)cc1 | -1.2 | -12.8 | 20.9 | 3.1 | 3.5
CCC(CC)NC(=O)COC(=O)c1ccc(NS(=O)(=O)c2ccc3c(c2)OCCO3)cc1 | -3.8 | -16.6 | 11.1 | 25.2 | 13.6
O=C(CCc1nc(-c2ccccc2F)no1)Nc1ccc(Oc2ccccc2)cc1 | 12.6 | 25.1 | 19.2 | 40.9* | 15.0
COc1ccc(C(=O)Nc2ccccc2C(=O)NC(C)C)cc1OC | 9.8 | 12.6 | 20.3 | 36.5* | 17.8
Cc1ccc(C(=O)CCC(=O)OCC(=O)NNC(=O)c2ccc([N+](=O)[O-])cc2)cc1 | -3.2 | -7.5 | 22.0 | / | -6.4
COc1ccc(-n2c(C)c([N+](=O)[O-])c3ccc(O)c(CN(C)C)c32)cc1 | 17.5 | 7.6 | 20.5 | 24.2* | 19.6
SMILES | tim23-1 inh | TIM10 inh | NALP3 yeast inh | NALP1 inh | tim10-1 inh
CCC(C)(C)NC(=O)CN(C(=O)CNS(=O)(=O)c1ccc(F)cc1)c1ccc2c(c1)OCCO2 | 3.7 | -11.6 | 20.8 | 9.5 | 7.5
O=C(C1=C[C@H](c2csc3ccccc23)C[C@H](OCCCCO)O1)N1CCN(Cc2ccccc2)CC1 | 13.9 | 1.2 | 5.2 | 30.4* | 10.5
COc1cc(/C=N/Nc2nc(Nc3ccc(C)cc3)nc(-n3nc(C)cc3C)n2)cc(OC)c1OC | -23.8 | 17.7 | -1.7 | 42.3* | 18.8
CC(C)(C)c1ccccc1NC(=S)NC1CCCC1 | 38.6 | 23.1 | 38.6 | 19.3 | 32.5
N#Cc1ccsc1NC(=O)c1cccc([N+](=O)[O-])c1 | -18.0 | -8.0 | 17.4 | -13.1 | 0.6
COc1cc(/C=C/C(=O)OCC(=O)N2CCCC2)cc(OC)c1OC | 23.4 | 7.6 | -11.0 | / | 16.6
Cc1nc2ccccc2c(=O)n1/N=C/c1ccccn1 | 9.6 | -1.3 | 8.5 | 6.0 | 10.8
CC(=O)c1cccc(NC(=O)CN(C)S(=O)(=O)c2cccc3nsnc23)c1 | 5.8 | -1.4 | 3.1 | 32.2* | 8.7
CNC(=O)CSc1nnc(-c2cnccn2)n1C | -1.9 | -8.0 | 9.0 | 26.0* | -3.0
